# Laboratory results as given in paper PMC11062922 (Nature Chemical Biology, 2023).
# Where two headings read alike, the source gives them in different places.
# Tests used:
# STK4 = conditions: read-out: apparent Kd, n = 1
# SYK = conditions: read-out: apparent Kd, n = 1
substance,measurement,setting,value
Lestaurtinib,potency estimated from few doses,"STK4; compound concentrations:100 nM and 1000 nM (sheet 'Lestaurtinib' of Supplementary Table 1),run:Lestaurtinib_02752_R2,Plate:MR025",0.0362 µM
same,potency estimated from few doses,"STK4; compound concentrations:100 nM and 1000 nM (sheet 'Lestaurtinib' of Supplementary Table 1),run:Lestaurtinib_02752_R3,Plate:MR025",0.0359 µM
same,potency estimated from few doses,"STK4; compound concentrations:100 nM and 1000 nM (sheet 'Lestaurtinib' of Supplementary Table 1),run:Lestaurtinib_02766_R2,Plate:MR027",0.0454 µM
same,potency estimated from few doses,"STK4; compound concentrations:100 nM and 1000 nM (sheet 'Lestaurtinib' of Supplementary Table 1),run:Lestaurtinib_02768_R1,Plate:MR028",0.0432 µM
same,potency estimated from few doses,"STK4; compound concentrations:100 nM and 1000 nM (sheet 'Lestaurtinib' of Supplementary Table 1),run:Lestaurtinib_02795_R2,Plate:MR022",0.0297 µM
same,potency estimated from few doses,"STK4; compound concentrations:100 nM and 1000 nM (sheet 'Lestaurtinib' of Supplementary Table 1),run:Lestaurtinib_02802_R1,Plate:MR029",0.0347 µM
same,potency estimated from few doses,"STK4; compound concentrations:100 nM and 1000 nM (sheet 'Lestaurtinib' of Supplementary Table 1),run:Lestaurtinib_02896_R1,Plate:MR030",0.0358 µM
same,potency estimated from few doses,"STK4; compound concentrations:100 nM and 1000 nM (sheet 'Lestaurtinib' of Supplementary Table 1),run:Lestaurtinib_03172_R1,Plate:MR031",0.0306 µM
same,potency estimated from few doses,"STK4; compound concentrations:100 nM and 1000 nM (sheet 'Lestaurtinib' of Supplementary Table 1),run:Lestaurtinib_03172_R2,Plate:MR031",0.0388 µM
same,potency estimated from few doses,"STK4; compound concentrations:100 nM and 1000 nM (sheet 'Lestaurtinib' of Supplementary Table 1),run:Lestaurtinib_03172_R3,Plate:MR031",0.0352 µM
same,potency estimated from few doses,"STK4; compound concentrations:100 nM and 1000 nM (sheet 'Lestaurtinib' of Supplementary Table 1),run:Lestaurtinib_03252_R2,Plate:MR032",0.0456 µM
same,potency estimated from few doses,"STK4; compound concentrations:100 nM and 1000 nM (sheet 'Lestaurtinib' of Supplementary Table 1),run:Lestaurtinib_03260_R1,Plate:MR033",0.0382 µM
same,potency estimated from few doses,"STK4; compound concentrations:100 nM and 1000 nM (sheet 'Lestaurtinib' of Supplementary Table 1),run:Lestaurtinib_03260_R2,Plate:MR033",0.0475 µM
same,potency estimated from few doses,"SYK; compound concentrations:100 nM and 1000 nM (sheet 'Lestaurtinib' of Supplementary Table 1),run:Lestaurtinib_02339_R1,Plate:MR001",0.511 µM
same,potency estimated from few doses,"SYK; compound concentrations:100 nM and 1000 nM (sheet 'Lestaurtinib' of Supplementary Table 1),run:Lestaurtinib_02364_R1,Plate:MR002",0.481 µM
same,potency estimated from few doses,"SYK; compound concentrations:100 nM and 1000 nM (sheet 'Lestaurtinib' of Supplementary Table 1),run:Lestaurtinib_02364_R3,Plate:MR002",0.486 µM
same,potency estimated from few doses,"SYK; compound concentrations:100 nM and 1000 nM (sheet 'Lestaurtinib' of Supplementary Table 1),run:Lestaurtinib_02367_R1,Plate:MR003",0.14 µM
same,potency estimated from few doses,"SYK; compound concentrations:100 nM and 1000 nM (sheet 'Lestaurtinib' of Supplementary Table 1),run:Lestaurtinib_02381_R1,Plate:MR004",0.206 µM
same,potency estimated from few doses,"SYK; compound concentrations:100 nM and 1000 nM (sheet 'Lestaurtinib' of Supplementary Table 1),run:Lestaurtinib_02381_R2,Plate:MR004",0.17 µM
same,potency estimated from few doses,"SYK; compound concentrations:100 nM and 1000 nM (sheet 'Lestaurtinib' of Supplementary Table 1),run:Lestaurtinib_02381_R3,Plate:MR004",0.44 µM
same,potency estimated from few doses,"SYK; compound concentrations:100 nM and 1000 nM (sheet 'Lestaurtinib' of Supplementary Table 1),run:Lestaurtinib_02407_R1,Plate:MR005",0.189 µM
same,potency estimated from few doses,"SYK; compound concentrations:100 nM and 1000 nM (sheet 'Lestaurtinib' of Supplementary Table 1),run:Lestaurtinib_02407_R2,Plate:MR005",0.134 µM
same,potency estimated from few doses,"SYK; compound concentrations:100 nM and 1000 nM (sheet 'Lestaurtinib' of Supplementary Table 1),run:Lestaurtinib_02407_R3,Plate:MR005",0.157 µM
same,potency estimated from few doses,"SYK; compound concentrations:100 nM and 1000 nM (sheet 'Lestaurtinib' of Supplementary Table 1),run:Lestaurtinib_02422_R2,Plate:MR006",0.507 µM
same,potency estimated from few doses,"SYK; compound concentrations:100 nM and 1000 nM (sheet 'Lestaurtinib' of Supplementary Table 1),run:Lestaurtinib_02422_R3,Plate:MR006",0.218 µM
same,potency estimated from few doses,"SYK; compound concentrations:100 nM and 1000 nM (sheet 'Lestaurtinib' of Supplementary Table 1),run:Lestaurtinib_02437_R2,Plate:MR007",0.5 µM
same,potency estimated from few doses,"SYK; compound concentrations:100 nM and 1000 nM (sheet 'Lestaurtinib' of Supplementary Table 1),run:Lestaurtinib_02438_R2,Plate:MR008",0.161 µM
same,potency estimated from few doses,"SYK; compound concentrations:100 nM and 1000 nM (sheet 'Lestaurtinib' of Supplementary Table 1),run:Lestaurtinib_02443_R1,Plate:MR009",0.437 µM
same,potency estimated from few doses,"SYK; compound concentrations:100 nM and 1000 nM (sheet 'Lestaurtinib' of Supplementary Table 1),run:Lestaurtinib_02473_R1,Plate:MR010",0.478 µM
same,potency estimated from few doses,"SYK; compound concentrations:100 nM and 1000 nM (sheet 'Lestaurtinib' of Supplementary Table 1),run:Lestaurtinib_02473_R2,Plate:MR010",0.446 µM
same,potency estimated from few doses,"SYK; compound concentrations:100 nM and 1000 nM (sheet 'Lestaurtinib' of Supplementary Table 1),run:Lestaurtinib_02473_R3,Plate:MR010",0.416 µM
same,potency estimated from few doses,"SYK; compound concentrations:100 nM and 1000 nM (sheet 'Lestaurtinib' of Supplementary Table 1),run:Lestaurtinib_02482_R1,Plate:MR011",0.523 µM
same,potency estimated from few doses,"SYK; compound concentrations:100 nM and 1000 nM (sheet 'Lestaurtinib' of Supplementary Table 1),run:Lestaurtinib_02482_R2,Plate:MR011",0.462 µM
same,potency estimated from few doses,"SYK; compound concentrations:100 nM and 1000 nM (sheet 'Lestaurtinib' of Supplementary Table 1),run:Lestaurtinib_02482_R3,Plate:MR011",0.432 µM
same,potency estimated from few doses,"SYK; compound concentrations:100 nM and 1000 nM (sheet 'Lestaurtinib' of Supplementary Table 1),run:Lestaurtinib_02487_R1,Plate:MR012",0.598 µM
same,potency estimated from few doses,"SYK; compound concentrations:100 nM and 1000 nM (sheet 'Lestaurtinib' of Supplementary Table 1),run:Lestaurtinib_02487_R2,Plate:MR012",0.495 µM
same,potency estimated from few doses,"SYK; compound concentrations:100 nM and 1000 nM (sheet 'Lestaurtinib' of Supplementary Table 1),run:Lestaurtinib_02496_R1,Plate:MR013",0.515 µM
same,potency estimated from few doses,"SYK; compound concentrations:100 nM and 1000 nM (sheet 'Lestaurtinib' of Supplementary Table 1),run:Lestaurtinib_02496_R2,Plate:MR013",0.579 µM
same,potency estimated from few doses,"SYK; compound concentrations:100 nM and 1000 nM (sheet 'Lestaurtinib' of Supplementary Table 1),run:Lestaurtinib_02566_R1,Plate:MR014",0.297 µM
same,potency estimated from few doses,"SYK; compound concentrations:100 nM and 1000 nM (sheet 'Lestaurtinib' of Supplementary Table 1),run:Lestaurtinib_02566_R3,Plate:MR014",0.134 µM
same,potency estimated from few doses,"SYK; compound concentrations:100 nM and 1000 nM (sheet 'Lestaurtinib' of Supplementary Table 1),run:Lestaurtinib_02577_R1,Plate:MR016",0.26 µM
same,potency estimated from few doses,"SYK; compound concentrations:100 nM and 1000 nM (sheet 'Lestaurtinib' of Supplementary Table 1),run:Lestaurtinib_02577_R3,Plate:MR016",0.149 µM
same,potency estimated from few doses,"SYK; compound concentrations:100 nM and 1000 nM (sheet 'Lestaurtinib' of Supplementary Table 1),run:Lestaurtinib_02584_R1,Plate:MR017",0.473 µM
same,potency estimated from few doses,"SYK; compound concentrations:100 nM and 1000 nM (sheet 'Lestaurtinib' of Supplementary Table 1),run:Lestaurtinib_02584_R3,Plate:MR017",0.401 µM
same,potency estimated from few doses,"SYK; compound concentrations:100 nM and 1000 nM (sheet 'Lestaurtinib' of Supplementary Table 1),run:Lestaurtinib_02601_R1,Plate:MR018",0.42 µM
same,potency estimated from few doses,"SYK; compound concentrations:100 nM and 1000 nM (sheet 'Lestaurtinib' of Supplementary Table 1),run:Lestaurtinib_02601_R2,Plate:MR018",0.553 µM
same,potency estimated from few doses,"SYK; compound concentrations:100 nM and 1000 nM (sheet 'Lestaurtinib' of Supplementary Table 1),run:Lestaurtinib_02601_R3,Plate:MR018",0.462 µM
